Assay outcomes deposited in PubChem BioAssay by National Center for Advancing Translational Sciences (NCATS).
Shown are actives, neighbours in structure and some others; about 6.9% of the full set was active somewhere.
BAZ2B block: BAZ2B (human) inhibition | Q9UIF8 | AlphaScreen BAZ2B-H3K14Ac peptide displacement | Potency, µM (series often up to 114 µM), most hits filed as inhibitors | actives 4.4% (n = 360,000) | AID 504333; also: nearly all actives have a fitted effect of over 60% in size
Target sequence (Q9UIF8 whole entry, looked up): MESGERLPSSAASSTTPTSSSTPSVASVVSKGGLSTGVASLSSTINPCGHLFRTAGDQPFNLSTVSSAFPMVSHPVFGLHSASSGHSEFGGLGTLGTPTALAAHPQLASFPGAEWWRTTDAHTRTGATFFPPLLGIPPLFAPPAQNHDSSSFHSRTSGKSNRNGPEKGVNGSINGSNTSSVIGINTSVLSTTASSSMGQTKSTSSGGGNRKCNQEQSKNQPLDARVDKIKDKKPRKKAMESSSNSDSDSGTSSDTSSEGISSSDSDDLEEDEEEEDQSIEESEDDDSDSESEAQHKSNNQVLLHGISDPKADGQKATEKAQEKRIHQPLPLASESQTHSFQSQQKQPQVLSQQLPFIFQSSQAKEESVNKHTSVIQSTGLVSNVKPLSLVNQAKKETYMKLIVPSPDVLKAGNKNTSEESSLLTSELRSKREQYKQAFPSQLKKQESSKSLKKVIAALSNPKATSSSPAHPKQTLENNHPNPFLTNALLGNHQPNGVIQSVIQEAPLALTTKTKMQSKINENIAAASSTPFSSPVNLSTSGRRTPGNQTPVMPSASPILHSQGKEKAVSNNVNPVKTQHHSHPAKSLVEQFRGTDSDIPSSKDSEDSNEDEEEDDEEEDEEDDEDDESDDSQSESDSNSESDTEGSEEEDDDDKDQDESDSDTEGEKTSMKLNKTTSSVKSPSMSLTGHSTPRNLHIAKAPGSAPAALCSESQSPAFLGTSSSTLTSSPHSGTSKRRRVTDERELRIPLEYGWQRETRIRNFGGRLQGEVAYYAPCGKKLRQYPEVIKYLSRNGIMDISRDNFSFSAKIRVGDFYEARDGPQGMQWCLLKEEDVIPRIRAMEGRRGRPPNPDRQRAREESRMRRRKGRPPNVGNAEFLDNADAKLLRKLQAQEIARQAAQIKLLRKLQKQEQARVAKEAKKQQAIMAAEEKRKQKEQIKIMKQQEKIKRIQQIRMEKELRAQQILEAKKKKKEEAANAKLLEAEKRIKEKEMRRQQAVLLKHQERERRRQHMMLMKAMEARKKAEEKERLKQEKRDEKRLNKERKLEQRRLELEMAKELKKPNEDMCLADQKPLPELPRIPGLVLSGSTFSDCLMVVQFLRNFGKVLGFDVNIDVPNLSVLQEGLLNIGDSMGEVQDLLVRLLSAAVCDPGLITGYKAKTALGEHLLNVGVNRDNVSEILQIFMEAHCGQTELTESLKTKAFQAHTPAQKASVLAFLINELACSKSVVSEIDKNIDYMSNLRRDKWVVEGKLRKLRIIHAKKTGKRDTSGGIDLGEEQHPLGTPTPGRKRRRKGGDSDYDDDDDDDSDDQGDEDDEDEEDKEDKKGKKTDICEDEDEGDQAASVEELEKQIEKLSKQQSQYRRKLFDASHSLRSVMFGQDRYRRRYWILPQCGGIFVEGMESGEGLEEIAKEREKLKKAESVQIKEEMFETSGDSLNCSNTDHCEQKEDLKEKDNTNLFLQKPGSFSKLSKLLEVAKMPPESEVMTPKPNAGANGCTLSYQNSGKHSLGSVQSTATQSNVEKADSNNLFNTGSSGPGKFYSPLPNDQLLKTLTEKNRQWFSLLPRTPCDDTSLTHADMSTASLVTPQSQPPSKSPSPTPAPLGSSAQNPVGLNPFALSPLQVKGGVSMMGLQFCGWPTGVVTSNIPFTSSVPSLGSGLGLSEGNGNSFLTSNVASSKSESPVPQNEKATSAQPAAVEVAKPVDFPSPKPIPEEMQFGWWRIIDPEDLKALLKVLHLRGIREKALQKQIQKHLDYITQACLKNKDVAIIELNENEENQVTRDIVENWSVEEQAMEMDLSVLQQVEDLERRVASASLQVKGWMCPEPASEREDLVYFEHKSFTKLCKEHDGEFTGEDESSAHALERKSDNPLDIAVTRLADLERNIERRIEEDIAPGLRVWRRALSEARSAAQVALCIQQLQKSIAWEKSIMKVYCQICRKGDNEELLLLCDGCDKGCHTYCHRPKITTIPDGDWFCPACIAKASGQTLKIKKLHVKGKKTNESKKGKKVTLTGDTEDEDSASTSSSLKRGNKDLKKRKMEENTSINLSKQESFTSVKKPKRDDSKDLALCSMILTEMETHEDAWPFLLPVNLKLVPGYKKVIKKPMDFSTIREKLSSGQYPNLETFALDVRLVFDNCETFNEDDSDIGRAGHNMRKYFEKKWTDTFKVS
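Protein-peptide AlphaScreen: BAZ2B 50 nM, b-H3K14Ac 50 nM, 1x PBS pH 7.4 + 0.01% Tween-20. Preincubation 30 min RT; cpd 30 min RT (top 110 uM); beads 20 min RT, light-protected.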
JMJD2A Tudor: inhibitors of human JMJD2A Tudor domain | actives 4.4% (n = 390,000) | AID 504339 | Potency, µM (top dose mostly 114 µM), usual class: inhibitors | AlphaScreen JMJD2A-Tudor / H3K4me3 peptide binding; also: nearly all actives have a fitted effect of over 50% in size
PLK1 PBD inh: inhibitors of human PLK1 polo-box domain binding. Potency, µM, actives largely listed as inhibitors. actives 2.8% (n = 360,000). Plk1 PBD binding of FITC phosphopeptide, fluorescence polarization; also: series mostly up to about 57 µM; nearly all actives have a fitted effect of over 65% in size
VDR inh: vitamin D3 receptor (human) inhibition; Potency, µM, actives largely listed as inhibitors; actives 0.93% (n = 400,000); VDR-SRC2-3 peptide fluorescence polarization, 2 h; P11473
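FP read-out; VDR + SRC2-3 coactivator peptide; 23 nl compound by pintool; 2 h RT incubation; reagents held at 4 deg C, protected from light.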
HP1b chromo inh: blocks HP1-beta chromodomain binding to methylated histone tails | P83916 | AlphaScreen HP1-beta / biotin-H3K9me3 peptide binding | Potency, µM (series often up to 114 µM), most hits filed as inhibitors | actives 0.56% (n = 390,000) | AID 540317; also: nearly all actives have a fitted effect of over 70% in size
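HP1-beta protein (50 nM final) preincubated 30 min at room temperature with biotinylated H3(1-18)K9me3 peptide (50 nM) in PBS pH 7.4, 0.01% Tween-20, then compound added for 30 min. AlphaScreen streptavidin donor/nickel chelate acceptor beads (10 ug/mL final), 30 min dark, luminescence read.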
L3MBTL1 block: blocks human L3MBTL1 | Potency, µM (highest dose often 57.1 µM), actives largely listed as inhibitors | Q9Y468 | AlphaScreen L3MBTL1–H3K9me1 peptide binding | actives 0.66% (n = 230,000); also: nearly all actives have a fitted effect of over 60% in size
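Displacement of a biotinylated histone H3(1-15) peptide monomethylated at Lys9 (75 nM) from L3MBTL1 (50 nM) was measured by AlphaScreen after a 30 min room-temperature compound incubation; cefsulodin titration served as intraplate control.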
Large screens that a line does not name were inactive. Calls follow the shape of the dose curve; as a rule, active = well fitted curve in the direction sought with a large enough effect; inconclusive = small, poorly fitted or top-dose-only effect, or another doubt; inactive = no such curve, though single readings can be large; an effect the other way counts as inactive or inconclusive.

COc1ccc2nc(NC(=O)CNS(=O)(=O)c3cccs3)sc2c1	none (no result: L3MBTL1 block)
COc1ccc(S(=O)(=O)c2cn(C)c3cc(N4CCOCC4)c(F)cc3c2=O)cc1	none (no result: PLK1 PBD inh, L3MBTL1 block)
COc1ccc(-n2c(-c3ccccc3)cc3c2CCCC3=O)cc1	BAZ2B block 11µM, JMJD2A Tudor 32µM, HP1b chromo inh inconclusive, L3MBTL1 block 32µM
Cc1ccc(CSc2ncc(Cl)c(C(=O)NCc3ccccc3)n2)cc1	none (no result: PLK1 PBD inh, L3MBTL1 block)
Cc1[nH]c2ccccc2c1C(=O)/C=C\c1ccccc1Cl	BAZ2B block inconclusive, JMJD2A Tudor inconclusive
O=[N+]([O-])c1ccc(NNC(=S)Nc2ccc(F)cc2)cc1	BAZ2B block 45µM, JMJD2A Tudor 50µM, PLK1 PBD inh 12µM, VDR inh inconclusive, HP1b chromo inh inconclusive
COCCn1c(SCc2cnc(-c3ccccc3)s2)nnc1-c1ccncc1	PLK1 PBD inh 27µM
COc1ccc(OC)c2c1C(=O)c1ccccc1C2=O	PLK1 PBD inh 11µM
COc1ccc(C2/C(=C(/O)c3ccc(F)cc3)C(=O)C(=O)N2c2ccccn2)cc1OC (centres undefined)	JMJD2A Tudor 18µM, PLK1 PBD inh 12µM, VDR inh inconclusive
O=S(=O)(c1ccc(Cl)cc1)c1nc(-c2ccco2)oc1SCc1ccc(F)cc1	none (no result: PLK1 PBD inh, L3MBTL1 block)
O=c1oc(-c2cccnc2)nc2ccccc12	none
O=C(O)c1ccc(COc2ccc3ccccc3c2/C=C2/NC(=O)N(c3ccccc3)C2=O)cc1	none
O=C(O)CCN1C(=O)/C(=C\c2cccc(OCC(=O)Nc3ccc(Cl)cc3)c2)SC1=S	BAZ2B block 45µM, PLK1 PBD inh 27µM, VDR inh 14µM, HP1b chromo inh 45µM
COC(=O)c1sccc1S(=O)(=O)N(CC(=O)NCc1ccc(F)cc1)c1ccc(Cl)cc1	none (no result: PLK1 PBD inh, L3MBTL1 block)
S=c1[nH]nc(-c2ccco2)n1/N=C/c1c(Cl)cccc1Cl	JMJD2A Tudor inconclusive (no result: L3MBTL1 block)
CCN(CC)S(=O)(=O)c1ccc2c(c1)N(CC(=O)N(C)Cc1ccccc1)C(=O)CO2	none (no result: PLK1 PBD inh, L3MBTL1 block)
CCn1c(SCC(=O)Nc2ccccc2Br)nnc1-c1cnccn1	JMJD2A Tudor inconclusive, PLK1 PBD inh 21µM (no result: L3MBTL1 block)
CSc1ccc(CCNC(=O)c2cc3cc(S(=O)(=O)N4CCCCC4)ccc3n2C)cc1	none (no result: PLK1 PBD inh, L3MBTL1 block)
Cc1cccc(NC(=O)CN2C(=O)N/C(=C\c3ccccc3OCc3ccc(C(=O)O)cc3)C2=O)c1	BAZ2B block 71µM, JMJD2A Tudor inconclusive, HP1b chromo inh inconclusive (no result: L3MBTL1 block)
O=C(N/N=C/C=C/c1ccco1)C(O)c1ccccc1 (centres undefined)	JMJD2A Tudor 56µM, VDR inh inconclusive (no result: BAZ2B block, L3MBTL1 block)
Nc1ccc2nc(-c3cccc(-c4nc5ccc(N)cc5[nH]4)c3)[nH]c2c1	BAZ2B block inconclusive, VDR inh inconclusive (no result: L3MBTL1 block)
COc1ccc(OC)c(C2C(C(C)=O)=C(O)C(=O)N2CCC(=O)O)c1 (centres undefined)	BAZ2B block 50.1µM, JMJD2A Tudor inconclusive (no result: L3MBTL1 block)
CCOC(=O)N1CCc2c(sc(NCc3ccc(OCC)cc3)c2C(=O)Nc2ccc(OC)cc2OC)C1	JMJD2A Tudor inconclusive (no result: PLK1 PBD inh, L3MBTL1 block)
CCCCn1cnc(C(=O)OCC)c1N	none
CCOC(=O)Cc1csc(N/C(=N/S(=O)(=O)c2ccc(Cl)cc2)c2ccccc2)n1	JMJD2A Tudor inconclusive, PLK1 PBD inh 21µM, VDR inh inconclusive, HP1b chromo inh inconclusive
CCCC(=O)O[C@]1(C(=O)COC(C)=O)CC[C@H]2C3C[C@H](F)C4=CC(=O)C=CC4(C)[C@@]3(F)[C@@H](O)CC21C (some centres undefined)	none (no result: BAZ2B block, JMJD2A Tudor, PLK1 PBD inh, HP1b chromo inh, L3MBTL1 block)
CCOC(=O)c1c(C)[nH]c(C)c1S(=O)(=O)NCC(=O)N(C)c1ccc(C)c(C)c1	none (no result: PLK1 PBD inh, L3MBTL1 block)
COc1ccc(NC(=O)CSc2oc(-c3ccc(F)cc3)nc2S(=O)(=O)c2ccc(C)cc2)c(OC)c1	JMJD2A Tudor inconclusive, HP1b chromo inh inconclusive (no result: PLK1 PBD inh, L3MBTL1 block)
CCCc1nc2nc(C)c(NS(=O)(=O)c3ccc([N+](=O)[O-])cc3)c(=O)n2[nH]1	none (no result: L3MBTL1 block)
Cn1c(=O)[nH]c(=O)c2c1[nH]c(=S)n2CCCc1ccccc1	BAZ2B block 25.1µM, JMJD2A Tudor 3.16µM, PLK1 PBD inh 29.9µM, VDR inh 39.8µM, HP1b chromo inh 10µM
COc1cc(OC)cc(-c2sc3ccc(OC)cc3c2C#CC2(N)CCCCC2)c1	none (no result: BAZ2B block)
Cc1ccc(-c2csc(NC(=O)c3ccno3)n2)cc1	BAZ2B block inconclusive, JMJD2A Tudor 79µM, PLK1 PBD inh inconclusive (no result: L3MBTL1 block)
O=C1c2ccccc2C(=O)N1c1cccc2ncccc12	JMJD2A Tudor 89µM (no result: BAZ2B block, PLK1 PBD inh, VDR inh, HP1b chromo inh, L3MBTL1 block)
CC(C)c1c(C(=O)N/N=C/c2ccc(OCc3ccccc3)cc2)nnn1-c1nonc1N	none (no result: L3MBTL1 block)
O=C(Cc1cccs1)N1CCN(c2ccc(F)cc2)CC1	none
COC(=O)C1=C(N)Oc2cc(N(C)C)ccc2C1c1ccccc1OC (centres undefined)	BAZ2B block 40µM, JMJD2A Tudor 50µM, HP1b chromo inh inconclusive, L3MBTL1 block inconclusive
CCOc1ccc(Nc2nc(Cc3nnc(SCC(=O)O)o3)cs2)cc1	BAZ2B block inconclusive, JMJD2A Tudor 89.1µM, L3MBTL1 block inconclusive
CCN(CC)C(=O)[C@H]1C[C@H](CC(=O)NCCCn2ccnc2)C(=O)N2CCc3c([nH]c4cc(-c5ccco5)ccc34)[C@]12C	JMJD2A Tudor inconclusive, PLK1 PBD inh inconclusive (no result: BAZ2B block)
Cc1c(/C=N/Nc2nc3ccccc3[nH]2)c2ccccc2n1C	BAZ2B block 18µM, JMJD2A Tudor 32µM, HP1b chromo inh 50µM (no result: L3MBTL1 block)
NC(=S)N/N=C/c1coc2c(ccc3ccccc32)c1=O	none
O=C(c1ccccc1-c1ncc[nH]1)N1CCc2c([nH]c3ccccc23)C1c1ccccn1 (centres undefined)	BAZ2B block 28µM, JMJD2A Tudor inconclusive
Oc1oc(-c2ccccc2)nc1C=Nc1ccccc1	JMJD2A Tudor 89µM
